According to the supplement of paper PMC11732987, “Enantioselective OTUD7B fragment discovery through chemoproteomics screening and high-throughput optimisation” (Communications Chemistry, 2025):

Target: T1, USP22 (UniProt Q9UPT9)
T1 sequence (whole entry): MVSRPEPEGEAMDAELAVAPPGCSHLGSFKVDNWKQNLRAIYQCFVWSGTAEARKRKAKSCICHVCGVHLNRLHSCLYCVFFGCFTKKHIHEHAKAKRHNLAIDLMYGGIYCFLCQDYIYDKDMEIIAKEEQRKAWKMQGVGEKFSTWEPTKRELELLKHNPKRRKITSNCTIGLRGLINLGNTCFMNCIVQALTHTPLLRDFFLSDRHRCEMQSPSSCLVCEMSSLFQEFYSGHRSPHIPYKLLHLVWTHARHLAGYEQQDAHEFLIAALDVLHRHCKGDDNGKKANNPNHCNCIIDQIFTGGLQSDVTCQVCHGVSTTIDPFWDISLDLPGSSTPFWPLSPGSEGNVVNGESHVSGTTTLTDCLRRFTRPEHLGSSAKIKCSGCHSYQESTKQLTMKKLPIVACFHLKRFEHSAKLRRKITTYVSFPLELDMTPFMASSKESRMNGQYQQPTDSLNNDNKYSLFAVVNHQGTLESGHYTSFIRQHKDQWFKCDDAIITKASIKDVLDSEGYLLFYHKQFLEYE
Test: log2 ratio of Biotin-Ahx-Ub-VS probe labelling (fragment/DMSO); higher = less target engagement (more negative = stronger competition), active = hit call of the paper (q ≤ 0.05, log2 ratio ≤ -1)
Conditions: compound concentration: 200 uM; treatment time: 3 h
Experimental: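 Competitive ABPP in HEK293T cell lysate. Lysates were treated with each chloroacetamide fragment at 200 µM for 3 h, then with Biotin-Ahx-Ub-VS (0.5 µM, 1 h), NeutrAvidin-enriched and analysed by diaPASEF LC-MS/MS. Protein LFQ was median-normalised; average log2 ratio is fragment/DMSO from an unpaired t-test (n=3 treated, n=44 DMSO). Hits: q ≤ 0.05, log2 ratio ≤ -1, unique peptides ≥ 2.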

log2 ratio of Biotin-Ahx-Ub-VS probe labelling, inactive:
O=C(CCl)NC(Cn1ccccc1=O)c1ccccc1 (stereo not given) 0.298, O=C(CCl)N1CCC(O)(Cc2ccc(F)cc2)C1 (stereo not given) -0.265, Cc1ccc(CN(CCO)C(=O)CCl)cc1 -0.0829, O=C(CCl)NC1CCC(C(F)(F)F)CC1 (stereo not given) 0.067, O=C(CCl)Nc1ccc(F)cc1Cl -0.0369, Cc1ccccc1CN(C)C(=O)CCl -0.0794, N#Cc1cnn(-c2ccccc2)c1NC(=O)CCl 0.00637, Cl.Cn1cnc2cc(CNC(=O)CCl)ccc21 0.00285, O=C(CCl)N1CCc2[nH]c3ccccc3c2C1 -0.357, O=C(CCl)NCCC1COCCO1 (stereo not given) 0.193, CC1CCc2onc(CNC(=O)CCl)c2C1 (stereo not given) 0.192, O=C(CCl)NCc1noc(C2CC2)n1 -0.122, Cc1c(C#N)c(NC(=O)CCl)n(Cc2ccco2)c1C -0.178, O=C(CCl)NCc1ccc(N2CCOCC2)c(F)c1 -0.359, Cc1nnc(C(NC(=O)CCl)c2ccccc2)n1C (stereo not given) 0.332, O=C(CCl)N1CCC(C(=O)N2CCCC2)CC1 0.0347, O=C(CCl)NCCc1ccc(F)cc1 0.0853, CN(C(=O)CCl)c1nc2ccccc2s1 -0.0338, O=C(CCl)N1CC=C(c2c[nH]c3ccccc23)CC1 -0.57, CN1c2ccccc2C(NC(=O)CCl)CS1(=O)=O (stereo not given) -0.303, CC(NC(=O)CCl)c1ccc2[nH]ncc2c1 (stereo not given) 0.0735, Cc1cccc(N(CCC#N)C(=O)CCl)c1C -0.11, O=C(CCl)NCc1ccc(Cl)cc1 -0.199, O=C(CCl)Nc1cc2c(cc1Cl)OCCO2 -0.112, O=C(CCl)N1CCC(=C(F)CO)C1 0.192, Cc1cccc2nc(CCNC(=O)CCl)cn12.Cl 0.075, CCc1c[nH]c(CNC(=O)CCl)n1.Cl -0.0631, CC(c1ccccc1)N(C)C(=O)CCl (stereo not given) 0.102, Cc1noc(C)c1CNC(=O)CCl -0.912, CC(O)CC1CCN(C(=O)CCl)CC1 (stereo not given) 0.037, CC(C)n1nccc1NC(=O)CCl 0.134, Cl.O=C(CCl)NC1(c2ncccn2)CCC1 0.221, Cl.Cn1ncc2c1CC(NC(=O)CCl)CC2 (stereo not given) 0.0984, O=C(CCl)Nc1cc(Cl)ccc1-n1cncn1 -0.15, Cl.O=C(CCl)N1CCn2cncc2C1 -0.0616, Cl.O=C(CCl)NCCc1ncc(F)cc1F -0.0071, Cc1n[nH]c2c1CN(C(=O)CCl)CC2 -0.846, Cc1nc(-c2cccc(NC(=O)CCl)c2)cs1 -0.0833, CN(C)C(=O)c1ccc(CNC(=O)CCl)cc1 0.0551, Cl.O=C(CCl)N1CCN(Cc2ccccc2)CC1 -0.403
